Experimental data taken from PubChem BioAssay (NCI).
The panel holds about 83,000 compounds, 20% with a hit somewhere; the sample as a whole holds those more often.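 Each cell line was grown in a 96-well plate and treated with one concentration of compound for 48 hours. Values below 10 were considered active.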 The source made the active and inactive calls.

The compounds below were run on SNB-75 CNS (assay: NCI-60 one-dose screen, 48 h (100 = growth as untreated, 0 = no growth, -100 = all killed)). Details: 10 µM unless noted.

| Compound | growth |
| --- | --- |
| C=C(C)[C@@H]1CC[C@]2(C(=O)N3CCCNCC3)CC[C@]3(C)[C@H](CC[C@@H]4[C@@]5(C)CCC(=O)C(C)(C)[C@@H]5CC[C@]43C)[C@@H]12 | 56.9% (inactive) |
| CCCCC[C@H]1CC=C2C(=O)C(Cl)=C[C@@H]2CC=CCCCC(=O)O[C@@H](CCCCC)CC=C2C(=O)C(Cl)=C[C@@H]2CC=CCCCC(=O)O[C@@H](CCCCC)CC=C2C(=O)C(Cl)=C[C@@H]2CC=CCCCC(=O)O1 | 106% [8 µM] (inactive) |
| Cn1c(=O)c2c(ncn2CCC(=O)Nc2ccc(F)cc2)n(C)c1=O | 91.5% (inactive) |
| COc1ccc(-c2cc(-c3c(C)oc4cc5occc5c(OC)c4c3=O)nc(N)c2C#N)cc1OC | 40.3% (inactive) |
| COc1cc(NC(C)CN(CC(C)C)C(C)C)c2ncccc2c1 (stereo not drawn) | 80.4% (inactive) |
| COc1ccc(/C=C/C(=O)NCC(C)O)cc1 (stereo not drawn) | 84.7% (inactive) |
| Cc1cc(N(CCCNc2ccnc3cc(Cl)ccc23)Cc2ccco2)nc(Cl)n1 | 66% (inactive) |
| Cc1c(C)c2c(c(C)c1NC(=O)CCCCCCC(=O)O)CCC(C)(CCCC(C)CCCC(C)CCCC(C)C)O2 (stereo not drawn) | 93.9% (inactive) |
| CN(C)c1ccc(N=C2C=CC(=O)C=C2)cc1 | 77.6% (inactive) |
| Fc1ccc(NCc2nnc(-c3ccc(Cl)cc3)o2)cc1 | 73.6% (inactive) |
| COc1ccc(OCC(CO)N2CCN(c3ccccc3)CC2)cc1 (stereo not drawn) | 97.4% (inactive) |
| CCCCC(=O)OC1CCCCC1C (stereo not drawn) | 87.6% (inactive) |
| COc1ccc2c(c1)c(-c1nc(-c3cn(C)c4ncccc34)cs1)cn2CCN | 78.2% (inactive) |
| COc1ccc(CCN2C(=O)C(C)(C)SC2=S)cc1OC | 76.8% (inactive) |
| Cc1nnc2nc(N)[nH]n2c1=O | 93.7% (inactive) |
| COc1cccc(-c2nn(-c3ccccc3)cc2-c2ccnc(NCCNS(=O)(=O)c3cccc(F)c3)c2)c1 | 70.6% (inactive) |
| Cc1cc(Cl)c2c(N(C)C)cccc2n1 | 93.6% (inactive) |
| COc1ccccc1-n1cnc(N)c1C(=O)c1cc(OC)c(OC)c(OC)c1 | 8.36% (active) |
| Cc1cc(N2CCCCC2)nc(N(CCNc2ccnc3cc(Cl)ccc23)Cc2ccco2)n1 | 43.9% (inactive) |
| N#CC1=C(N)Oc2c(c(N)nn2-c2ccccc2)C1c1ccc(Cl)cc1Cl (stereo not drawn) | 73.2% (inactive) |

| Compound | growth |
| --- | --- |
| COc1ccc(NC(=O)c2ccc3c(c2)nc(-c2cc4ccccc4[nH]c2=O)n3-c2cc(C(C)(C)C)[nH]n2)cc1 | 76.2% (inactive) |
| N#CC1=C(N)Oc2c(sc3c(F)cccc23)C1c1ccc(Cl)cc1 (stereo not drawn) | 13.8% (inactive) |
| Cc1ccc(Cc2cnc(NC(=O)/C=C/c3cccc(C)c3)s2)cc1 | -23.6% (active) |
| Oc1cccc2oc(=S)[nH]c12 | 86.4% (inactive) |
| COc1cc(/C=C/c2cc(/C=C/c3ccc(O)c(OC)c3)n(-c3ccccc3)c(=O)n2)ccc1O | 56.9% (inactive) |
| NC(=O)NCC1CCCCC1 | 90.7% (inactive) |
| N#Cc1cnc2cc(OC[C@@H](O)CO)c(NC(=O)CC3CSSC3)cc2c1Nc1ccc(OCc2cccc(F)c2)c(Cl)c1 | -88% (active) |
| CC(=O)OCCCCCCn1c2ccccc2c2c3c(c4c5ccccc5n(C)c4c21)C(=O)N(O)C3=O | 101% (inactive) |
| Cc1nn2c(-c3nc4cc(Cl)c(Cl)cc4[nH]3)c(-c3ccc(F)cc3)nc2s1 | -43.7% (active) |
| COc1ccc(-n2c(/C=C/c3ccc(O)c(OC)c3)cc(/C=C/c3ccc(O)c(OC)c3)nc2=O)cc1 | 54.5% (inactive) |
| Cc1ccc2oc(=O)cc(-c3sc(N4CCCCC4)nc3-c3ccccc3)c2c1 | 78.1% (inactive) |
| Nc1c2c(nc3ccc(Cl)cc13)CC(c1ccc(O)cc1)CC2=O (stereo not drawn) | 30.5% (inactive) |
| O=C1c2ccccc2C(=Cc2ccccc2)c2ccccc21 | -40.9% (active) |
| C/C(=N\NC(=O)C(C)SC(C)C(=O)N/N=C(\C)c1cccnc1)c1cccnc1 (stereo not drawn) | 89.7% (inactive) |
| O=C1CCC/C=C\C[C@H]2C=C(Cl)C(=O)/C2=C/C[C@H](CCCCC(F)(F)F)OC(=O)CCC/C=C\C[C@H]2C=C(Cl)C(=O)/C2=C/C[C@H](CCCCC(F)(F)F)O1 | -1.55% [7.5 µM] (active) |
| O=C1/C(=C\c2ccco2)SC(=S)N1CCc1ccc(O)cc1 | 78.5% (inactive) |
| O=C(O)/C(=C/c1ccc(O)cc1)c1ccccc1 | 88.4% (inactive) |
| CCCCC/C(=C\c1ccccc1)C1OC(C)C(C)O1 (stereo not drawn) | 92.2% (inactive) |
| Cc1cc(C=O)c(C)c2c1[nH]c1ccccc12 | 78.7% (inactive) |

Each compound was assayed on SNB-19 CNS in the same assay as above. Details: 10 µM unless noted.

| Compound | growth |
| --- | --- |
| C=C(C)[C@@H]1CC[C@]2(C(=O)N3CCCNCC3)CC[C@]3(C)[C@H](CC[C@@H]4[C@@]5(C)CCC(=O)C(C)(C)[C@@H]5CC[C@]43C)[C@@H]12 | 91.2% (inactive) |
| CCCCC[C@H]1CC=C2C(=O)C(Cl)=C[C@@H]2CC=CCCCC(=O)O[C@@H](CCCCC)CC=C2C(=O)C(Cl)=C[C@@H]2CC=CCCCC(=O)O[C@@H](CCCCC)CC=C2C(=O)C(Cl)=C[C@@H]2CC=CCCCC(=O)O1 | 61.3% [8 µM] (inactive) |
| Cn1c(=O)c2c(ncn2CCC(=O)Nc2ccc(F)cc2)n(C)c1=O | 102% (inactive) |
| COc1ccc(-c2cc(-c3c(C)oc4cc5occc5c(OC)c4c3=O)nc(N)c2C#N)cc1OC | 64.3% (inactive) |
| COc1cc(NC(C)CN(CC(C)C)C(C)C)c2ncccc2c1 (stereo not drawn) | 116% (inactive) |
| COc1ccc(/C=C/C(=O)NCC(C)O)cc1 (stereo not drawn) | 109% (inactive) |
| Cc1cc(N(CCCNc2ccnc3cc(Cl)ccc23)Cc2ccco2)nc(Cl)n1 | 75.1% (inactive) |
| Cc1c(C)c2c(c(C)c1NC(=O)CCCCCCC(=O)O)CCC(C)(CCCC(C)CCCC(C)CCCC(C)C)O2 (stereo not drawn) | 101% (inactive) |
| CN(C)c1ccc(N=C2C=CC(=O)C=C2)cc1 | 83.6% (inactive) |
| Fc1ccc(NCc2nnc(-c3ccc(Cl)cc3)o2)cc1 | 83.2% (inactive) |
| COc1ccc(OCC(CO)N2CCN(c3ccccc3)CC2)cc1 (stereo not drawn) | 96.6% (inactive) |
| CCCCC(=O)OC1CCCCC1C (stereo not drawn) | 100% (inactive) |
| COc1ccc2c(c1)c(-c1nc(-c3cn(C)c4ncccc34)cs1)cn2CCN | 80.7% (inactive) |
| COc1ccc(CCN2C(=O)C(C)(C)SC2=S)cc1OC | 96.4% (inactive) |
| Cc1nnc2nc(N)[nH]n2c1=O | 117% (inactive) |
| COc1cccc(-c2nn(-c3ccccc3)cc2-c2ccnc(NCCNS(=O)(=O)c3cccc(F)c3)c2)c1 | 37.2% (inactive) |
| Cc1cc(Cl)c2c(N(C)C)cccc2n1 | 105% (inactive) |
| COc1ccccc1-n1cnc(N)c1C(=O)c1cc(OC)c(OC)c(OC)c1 | 55.1% (inactive) |
| Cc1cc(N2CCCCC2)nc(N(CCNc2ccnc3cc(Cl)ccc23)Cc2ccco2)n1 | -69.9% (active) |
| N#CC1=C(N)Oc2c(c(N)nn2-c2ccccc2)C1c1ccc(Cl)cc1Cl (stereo not drawn) | 95.2% (inactive) |

| Compound | growth |
| --- | --- |
| COc1ccc(NC(=O)c2ccc3c(c2)nc(-c2cc4ccccc4[nH]c2=O)n3-c2cc(C(C)(C)C)[nH]n2)cc1 | 75.4% (inactive) |
| N#CC1=C(N)Oc2c(sc3c(F)cccc23)C1c1ccc(Cl)cc1 (stereo not drawn) | 29.2% (inactive) |
| Cc1ccc(Cc2cnc(NC(=O)/C=C/c3cccc(C)c3)s2)cc1 | 13.4% (inactive) |
| Oc1cccc2oc(=S)[nH]c12 | 106% (inactive) |
| COc1cc(/C=C/c2cc(/C=C/c3ccc(O)c(OC)c3)n(-c3ccccc3)c(=O)n2)ccc1O | 76.2% (inactive) |
| NC(=O)NCC1CCCCC1 | 115% (inactive) |
| N#Cc1cnc2cc(OC[C@@H](O)CO)c(NC(=O)CC3CSSC3)cc2c1Nc1ccc(OCc2cccc(F)c2)c(Cl)c1 | -66% (active) |
| CC(=O)OCCCCCCn1c2ccccc2c2c3c(c4c5ccccc5n(C)c4c21)C(=O)N(O)C3=O | 77.5% (inactive) |
| Cc1nn2c(-c3nc4cc(Cl)c(Cl)cc4[nH]3)c(-c3ccc(F)cc3)nc2s1 | 25.7% (inactive) |
| COc1ccc(-n2c(/C=C/c3ccc(O)c(OC)c3)cc(/C=C/c3ccc(O)c(OC)c3)nc2=O)cc1 | 69.9% (inactive) |
| Cc1ccc2oc(=O)cc(-c3sc(N4CCCCC4)nc3-c3ccccc3)c2c1 | 95.3% (inactive) |
| Nc1c2c(nc3ccc(Cl)cc13)CC(c1ccc(O)cc1)CC2=O (stereo not drawn) | 45.8% (inactive) |
| O=C1c2ccccc2C(=Cc2ccccc2)c2ccccc21 | 24.8% (inactive) |
| C/C(=N\NC(=O)C(C)SC(C)C(=O)N/N=C(\C)c1cccnc1)c1cccnc1 (stereo not drawn) | 110% (inactive) |
| O=C1CCC/C=C\C[C@H]2C=C(Cl)C(=O)/C2=C/C[C@H](CCCCC(F)(F)F)OC(=O)CCC/C=C\C[C@H]2C=C(Cl)C(=O)/C2=C/C[C@H](CCCCC(F)(F)F)O1 | -37.9% [7.5 µM] (active) |
| O=C1/C(=C\c2ccco2)SC(=S)N1CCc1ccc(O)cc1 | 95.6% (inactive) |
| O=C(O)/C(=C/c1ccc(O)cc1)c1ccccc1 | 99.7% (inactive) |
| CCCCC/C(=C\c1ccccc1)C1OC(C)C(C)O1 (stereo not drawn) | 98.6% (inactive) |
| Cc1cc(C=O)c(C)c2c1[nH]c1ccccc12 | 94.6% (inactive) |
